Inconclusive results are not listed. The source made the active and inactive calls. Unless noted, calls come from the whole dose curve; as a rule, active = well fitted curve in the direction sought with a large enough effect in the repeat runs; inconclusive = weak or mixed curves; inactive = no such curve, though single readings can be large; an effect the other way counts as inactive or inconclusive.
Tests used:
[1] = A CellTox Green Cytotoxicity Assay to monitor cytotoxicity in HepG2 cells - 8 hour (AID 1224890); note: nearly all actives have a fitted effect of over 45% in size
Outline: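 Real-time, homogeneous cytotoxicity readout: dead-cell DNA staining by CellTox Green in HepG2 monolayers, fluorescence measured at timed intervals up to 40 h of continuous compound exposure.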

[2] = qHTS assay to identify small molecule antagonists of the estrogen receptor alpha (ER-alpha) signaling pathway using the BG1 cell line in the presence of 0.1 nM 17-beta-estradiol - cell viability counter screen (AID 1259241); note: nearly all actives have a fitted effect of over 40% in size
Outline: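 Estradiol-stimulated (0.1 nM) VM7Luc4E2 cells exposed to compounds 22 hr; viability measured by fluorescence of cleaved CellTiter-Fluor substrate after 30 min.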

[3] = qHTS assay to identify small molecule antagonists of the androgen receptor (AR) signaling pathway using the MDA cell line in the presence of 0.5 nM R1881 - cell viability counter screen (AID 1259242); note: nearly all actives have a fitted effect of over 45% in size
Outline: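 Cytotoxicity toward MDA-kb2 cells is measured by CellTiter-Fluor live-cell protease fluorescence after 16 hr compound exposure at 37C in the presence of 0.5 nM R1881 stimulator.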

[4] = target: Estrogen receptor (Homo sapiens) (UniProt P03372); experiment: qHTS assay to identify small molecule antagonists of the estrogen receptor alpha (ER-alpha) signaling pathway using the BG1 cell line in the presence of 0.1 nM 17-beta-estradiol (AID 1259244); note: nearly all actives have a fitted effect of over 50% in size
Estrogen receptor (Homo sapiens), sequence (P03372 whole entry, looked up): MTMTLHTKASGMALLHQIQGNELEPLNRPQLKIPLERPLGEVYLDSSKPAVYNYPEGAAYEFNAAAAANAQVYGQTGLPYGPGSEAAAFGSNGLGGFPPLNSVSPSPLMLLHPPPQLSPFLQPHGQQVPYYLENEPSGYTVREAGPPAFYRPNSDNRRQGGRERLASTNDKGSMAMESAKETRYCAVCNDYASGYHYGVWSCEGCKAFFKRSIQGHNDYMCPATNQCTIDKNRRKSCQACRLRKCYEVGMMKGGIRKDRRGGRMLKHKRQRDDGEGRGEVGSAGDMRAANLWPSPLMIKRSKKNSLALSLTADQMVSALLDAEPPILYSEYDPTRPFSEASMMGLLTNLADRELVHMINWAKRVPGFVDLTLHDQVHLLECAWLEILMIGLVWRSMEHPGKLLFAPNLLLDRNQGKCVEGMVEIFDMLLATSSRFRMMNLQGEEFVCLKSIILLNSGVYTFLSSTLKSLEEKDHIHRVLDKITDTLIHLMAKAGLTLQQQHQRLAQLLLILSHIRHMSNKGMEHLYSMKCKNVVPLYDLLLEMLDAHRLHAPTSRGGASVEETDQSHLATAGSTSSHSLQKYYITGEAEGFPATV
Outline: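 After 5 days in hormone-depleted medium (charcoal-stripped serum, no phenol red), VM7Luc4E2 cells were seeded, incubated 24 h, then co-treated with compound and 0.1 nM (final) estradiol for 22 h before luminescence detection.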

[5] = qHTS assay to identify small molecule phospholipidosis (PLD) inducers (AID 1259344; active = well fitted curve in the direction sought with a large enough effect; an effect the other way counts as inactive or inconclusive)
Outline: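 HepG2 cells, 900/well, treated with compound plus LipidTOX Red for 24 h at 37 C; amiodarone positive and DMSO negative controls. Fixed with paraformaldehyde/Hoechst, then high-content imaging scored LipidTOX pit count and integrated intensity per well and per cell.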

[6] = qHTS assay to identify small molecule HDAC inhibitors (AID 1259364); note: top concentration of the series differs between compounds; nearly all actives have a fitted effect of over 45% in size
Outline: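 Homogeneous cell-based luminescent assay of endogenous class I/II HDAC activity; HCT-116 cells, 2 h compound exposure, 30 min HDAC-Glo development at RT.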

[7] = qHTS assay to identify small molecule HDAC inhibitors - cell viability counter screen (AID 1259365); note: series mostly up to about 92 µM; nearly all actives have a fitted effect of over 50% in size
Outline: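 After overnight seeding at 1,500 cells per well, wild-type HCT-116 cultures took up compounds in DMSO for 2hr at 37 C. Viable cell content came from luminescence with CellTiter-Glo.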

[8] = qHTS assay to identify small molecule antagonists of the sonic hedgehog signaling (Shh) pathway - cell viability counter screen (AID 1259367); note: nearly all actives have a fitted effect of over 55% in size
Outline: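 NIH/3T3-derived Gli1-Luc reporter cells, 2,000/well, plated 4 hr before compound addition, then stimulated with conditioned medium for 24 hr at 37C. Viability measured in the same wells by CellTiter-Fluor fluorescence, reagent added at 23 hr for 1 hr.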

[9] = qHTS assay to identify small molecule agonists of the sonic hedgehog signaling (Shh) pathway (AID 1259368; calls by dose curve;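 note: NIH/3T3-derived 3T3Gli1-Luc cells carrying a stable Gli1-driven firefly luciferase reporter; series mostly up to about 92 µM; nearly all actives have a fitted effect of over 15% in size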)
Outline: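 Steps: seed 3T3 Gli1-Luc cells, incubate 4 hr at 37 C, pin-transfer compounds in DMSO alongside a positive control, incubate 24 hr, add luciferase detection reagent, wait 30 min at room temperature, read luminescence.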

[10] = qHTS assay to identify small molecule antagonists of the sonic hedgehog signaling (Shh) pathway (AID 1259369; calls by dose curve; note: nearly all actives have a fitted effect of over 45% in size)
Outline: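 Inhibition of Shh signalling is measured as reduced Gli1-response-element firefly luciferase output in an NIH/3T3-derived stable reporter clone stimulated with conditioned medium for 24hr.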

[11] = target: Estrogen receptor beta (Homo sapiens) (UniProt Q92731); experiment: qHTS assay to identify small molecule agonists of the estrogen receptor beta (ER-beta) signaling pathway (AID 1259377; active = well fitted activation curve with a large enough effect in the signal ratio in the repeat runs, not every such curve was filed as active; the % refers to the signal ratio)
Estrogen receptor beta (Homo sapiens), sequence (Q92731 whole entry, looked up): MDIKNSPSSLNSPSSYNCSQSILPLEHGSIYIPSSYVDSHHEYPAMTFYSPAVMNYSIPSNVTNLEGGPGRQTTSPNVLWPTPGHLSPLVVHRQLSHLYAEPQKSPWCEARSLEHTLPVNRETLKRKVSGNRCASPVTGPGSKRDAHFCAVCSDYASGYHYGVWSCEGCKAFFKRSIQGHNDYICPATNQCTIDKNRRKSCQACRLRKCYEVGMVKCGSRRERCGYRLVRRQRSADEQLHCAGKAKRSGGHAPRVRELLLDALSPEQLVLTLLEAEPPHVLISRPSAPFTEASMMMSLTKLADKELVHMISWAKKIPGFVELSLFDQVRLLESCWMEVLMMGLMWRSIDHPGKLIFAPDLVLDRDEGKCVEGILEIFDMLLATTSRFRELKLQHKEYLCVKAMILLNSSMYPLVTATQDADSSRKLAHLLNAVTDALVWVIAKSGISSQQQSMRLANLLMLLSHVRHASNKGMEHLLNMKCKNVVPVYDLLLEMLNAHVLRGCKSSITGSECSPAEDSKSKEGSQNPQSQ
Outline: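 Read-out: beta-lactamase FRET fluorescence. Cell line: ER-beta-UAS-bla HEK293T in 2% charcoal-stripped FBS. Exposure: 16 hr at 37C. Substrate step: 2 h at room temperature.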

[12] = target: Estrogen receptor beta (Homo sapiens) (UniProt Q92731); experiment: qHTS assay to identify small molecule antagonists of the estrogen receptor beta (ER-beta) signaling pathway (AID 1259378; active = well fitted inhibition curve with a large enough effect in the signal ratio in the repeat runs, not every such curve was filed as active; the % refers to the signal ratio)
Outline: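 ER-beta-UAS-bla HEK293T cells in 2% charcoal-stripped FBS medium treated with compound plus 1nM final 17-beta-estradiol for 16 hr at 37C. Beta-lactamase reporter read by FRET substrate fluorescence after 2 hours at room temperature.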

[13] = qHTS assay to identify small molecule agonists of the androgen receptor (AR) signaling pathway in the presence of an antagonist - cell viability counter screen (AID 1259379);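 note: MDA-kb2 human breast cancer cells carrying an MMTV luciferase reporter; series mostly up to about 92 µM; nearly all actives have a fitted effect of over 25% in size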
Outline: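 Fluorescence from CellTiter-Fluor, added after 15 hr and read 1 hr later, gave cell viability. Cells were MDA-kb2 exposed to compounds (15 concentrations) in the presence of 3.0uM nilutamide at 37C, 0% CO2.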

[14] = qHTS assay to identify small molecule agonists of the estrogen receptor beta (ER-beta) signaling pathway - cell viability counter screen (AID 1259380); note: nearly all actives have a fitted effect of over 30% in size
Outline: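 Same-well viability counter screen. Cells: ER-beta-UAS-bla HEK293T, plated 6 hr before compound, in 2% charcoal-stripped FBS. Compound exposure 16 hr, 37C; viability by CellTiter-Glo luminescence after 30 min at room temperature.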

[15] = target: Estrogen receptor (Homo sapiens) (UniProt P03372); experiment: qHTS assay to identify small molecule agonists of the estrogen receptor alpha (ER-alpha) signaling pathway in the presence of an antagonist (AID 1259383; calls by dose curve; note: top concentration of the series differs between compounds; nearly all actives have a fitted effect of over 15% in size)
Outline: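 Cells are hormone-deprived for 5 days (charcoal-stripped FBS, no phenol red), plated for 24hr, spiked with 10.0nM ICI-182,780, then dosed at 15 concentrations. After 22hr at 37C, ONE-Glo luminescence reports ERE-luciferase activity.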

[16] = qHTS assay to identify small molecule agonists or antagonists of the thyroid stimulating hormone receptor (TSHR) signaling pathway - wild type cell line counter screen (AID 1259384; calls by dose curve)
Outline: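 Wild-type Hek293 cells, 800/well, 18 h at 37C, then compound with Ro20-1724 for 30 min RT. cAMP by HTRF (cAMP-d2/anti-cAMP cryptate), 1 h RT, fluorescence read. 15 concentrations, triplicates.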

[17] = qHTS assay to identify small molecule antagonists of the estrogen receptor beta (ER-beta) signaling pathway - cell viability counter screen (AID 1259382); note: series mostly up to about 92 µM; nearly all actives have a fitted effect of over 55% in size
Outline: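 Following a 6 hr plating period, HEK293T cells carrying a UAS-driven beta-lactamase reporter under ER-beta control received compounds and 1nM E2 (final). After 16 hr at 37C and 2 hr substrate loading, CellTiter-Glo luminescence indicated viability.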

[18] = qHTS assay to identify small molecule agonists of the sonic hedgehog signaling (Shh) pathway - cell viability counter screen (AID 1259366); note: nearly all actives have a fitted effect of over 50% in size
Outline: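 Same-well cytotoxicity read. Gli1-Luc reporter 3T3 cells; compounds 24hr, 37C/5% CO2; CellTiter-Fluor fluorescence.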
% is set by controls: 0 for no effect and ±100 for the full control effect.

CCO/C([O-])=N/c1c[n+](N2CCOCC2)no1
inactive: Potency [1] | outcome [2] | Potency [3] | outcome [4] | Potency [5] | Potency [6] | outcome [7] | Potency [8] | outcome [9] | Potency [10] | outcome [11] | outcome [12] | Potency [13] | Potency [14] | Potency [15] | outcome [16]

COc1ccccc1OCC(O)CN1CCN(CC(=O)Nc2c(C)cccc2C)CC1 (centres undefined)
inactive: Potency [1] | outcome [2] | Potency [3] | outcome [4] | Potency [5] | outcome [7] | Potency [8] | outcome [9] | Potency [10] | outcome [11] | outcome [12] | Potency [13] | Potency [14] | Potency [17] | Potency [15] | outcome [16]

CCOC(=O)C(=O)OCC
inactive: Potency [1] | outcome [2] | Potency [3] | outcome [4] | Potency [6] | outcome [7] | Potency [18] | Potency [8] | outcome [9] | Potency [10] | outcome [11] | outcome [12] | Potency [13] | Potency [14] | Potency [17] | Potency [15]

CCN(CC)CCOCCOC(=O)C1(c2ccccc2)CCCC1
inactive: Potency [1] | outcome [2] | Potency [3] | outcome [4] | Potency [5] | Potency [6] | outcome [7] | Potency [10] | Potency [13] | Potency [14] | Potency [17] | Potency [15] | outcome [16]

COCCCOCCCOC
inactive: Potency [1] | outcome [2] | Potency [3] | outcome [4] | Potency [6] | outcome [7] | Potency [18] | Potency [8] | outcome [9] | Potency [10] | outcome [11] | outcome [12] | Potency [13] | Potency [14] | Potency [15]

CN1C(=O)N(C)C(O)C1O (centres undefined)
inactive: Potency [1] | outcome [2] | Potency [3] | outcome [4] | Potency [6] | outcome [7] | Potency [18] | Potency [8] | outcome [9] | Potency [10] | outcome [11] | outcome [12] | Potency [13] | Potency [14] | Potency [17] | Potency [15] | outcome [16]

CCS(=O)(=O)c1ccc(OC)c(C(=O)OC)c1
inactive: Potency [1] | outcome [2] | Potency [3] | outcome [4] | Potency [6] | outcome [7] | Potency [18] | Potency [8] | outcome [9] | Potency [10] | outcome [11] | outcome [12] | Potency [13] | Potency [14] | Potency [17] | Potency [15]

COc1ccc2c(c1)CCCC2=O
inactive: Potency [1] | outcome [2] | Potency [3] | outcome [4] | Potency [6] | outcome [7] | Potency [18] | Potency [8] | outcome [9] | Potency [10] | Potency [13] | Potency [14] | Potency [17] | Potency [15]

N[C@H]1CN(c2c(F)cc3c(=O)c(C(=O)O)cn(C4C[C@H]4F)c3c2Cl)CC12CC2 (some centres undefined)
inactive: Potency [1] | outcome [2] | Potency [3] | outcome [4] | Potency [5] | outcome [7] | Potency [18] | Potency [8] | outcome [9] | Potency [10] | Potency [13] | Potency [14] | Potency [17] | Potency [15]

CC1(C)CO[C@@H](CC(=O)O)CN1
inactive: Potency [1] | outcome [2] | Potency [3] | outcome [4] | Potency [5] | Potency [6] | outcome [7] | Potency [8] | outcome [9] | Potency [10] | outcome [11] | outcome [12] | Potency [13] | Potency [14] | Potency [15]

C1CN(CCOCCN2CCOCC2)CCO1
inactive: Potency [1] | outcome [2] | Potency [3] | outcome [4] | Potency [6] | outcome [7] | Potency [18] | Potency [8] | outcome [9] | Potency [10] | outcome [11] | outcome [12] | Potency [13] | Potency [14] | Potency [15] | outcome [16]

C[C@@H]1CCN(C(=O)[C@H](CCCN=C(N)N)NS(=O)(=O)c2cccc3c2NC[C@H](C)C3)[C@@H](C(=O)O)C1
inactive: Potency [1] | outcome [2] | Potency [3] | outcome [4] | Potency [5] | outcome [7] | Potency [8] | outcome [9] | Potency [10] | Potency [13] | Potency [14] | Potency [17] | Potency [15] | outcome [16]

O=C1OC(=O)C2CCCCC12 (centres undefined)
inactive: Potency [1] | outcome [2] | Potency [3] | outcome [4] | Potency [6] | outcome [7] | Potency [18] | Potency [8] | outcome [9] | Potency [10] | Potency [13] | Potency [14] | Potency [17] | Potency [15]

N[C@H](C(=O)O)c1ccc(O)cc1
inactive: cytotoxicity increase [1] -9.51% [at 15.8 µM] | activity change, negative = cytotoxicity [2] 8.37% [at 19 µM] | viability change, negative = cytotoxic [3] 0.442% [at 19 µM] | activity change, negative = inhibition [4] 12.1% [at 19 µM] | Potency [5] | activity change, negative = inhibition [6] -0.75% [at 19 µM] | activity change, negative = cytotoxicity [7] -1.63% [at 19 µM] | Potency [8] | Potency [10] | activity change, negative = cytotoxicity [13] 0.253% [at 19 µM] | activity change, negative = cytotoxicity [14] 9.39% [at 19 µM] | activity change, negative = cytotoxicity [17] 3.71% [at 19 µM] | activation [15] 0.585% [at 19 µM] | cAMP activity change [16] 3.37% [at 18.9 µM]

CCCCCOC(=O)CCCCC
inactive: Potency [1] | outcome [2] | Potency [3] | outcome [4] | Potency [6] | outcome [7] | Potency [18] | Potency [8] | outcome [9] | Potency [10] | Potency [13] | Potency [14] | Potency [17] | Potency [15]

Source: PubChem BioAssay (Tox21)
